Measured values taken from PubChem BioAssay.
Results filed as inconclusive are left out. Activity calls are given as the source filed them.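 Rule for the calls, unless noted: active = percent response above a set limit, the screen-wide mean plus 3 SD (cut at about 130% in these data); inactive = the rest.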

Experiments:
[1] = yeast TOR pathway RPL19A-GFP modulators, primary screen, cell-based, S. cerevisiae, multiplex flow cytometry (AID 1862; in the data active = percent of DMSO control GFP below about 86%;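 note: lower values mimic rapamycin by blocking the RPL19A rise seen in DMSO cells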); details: S. cerevisiae RPL19A-GFP strain, flow cytometry fluorescence, 3 h; at 10 µM; stronger effect = lower value
[2] = modulators of MEP2-GFP levels in yeast, primary screen, S. cerevisiae, multiplex flow cytometry (AID 1867;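 active = GFP response, as percent of the DMSO control, above the screen-wide mean plus 3 SD, about 139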;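 note: median GFP channel fluorescence of barcode-gated MEP2-GFP cells measured by flow cytometry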); details: S. cerevisiae MEP2-GFP strain, 3 h, at 10 µM, stronger effect = higher value, 100% means same as DMSO wells
[3] = modulators of CIT2-GFP expression in yeast, primary screen, S. cerevisiae, GFP fusion, multiplex flow cytometry (AID 1870); details: 3 h, at 10 µM, stronger effect = higher value;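 note: barcoded CIT2-GFP strain pooled with four other GFP strains with rapamycin as positive control; median GFP fluorescence per well over plate mean of DMSO wells so 100% = DMSO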
[4] = modulators of LAP4-GFP expression in yeast, primary screen, S. cerevisiae, multiplex flow cytometry (AID 1873;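 active = GFP signal, as percent of the solvent control, above the screen mean plus 3 SD, about 149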); details: 3 h, at 10 µM, stronger effect = higher value
[5] = modulators of AGP1-GFP expression in yeast TOR pathway, primary screen, cell-based, multiplex flow cytometry, S. cerevisiae (AID 1887;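 active = GFP signal above the screen-wide mean plus 3 SD, that is over about 124.5% of the solvent control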;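 note: AGP1-GFP fusion strain of S. cerevisiae within a five-strain barcoded multiplex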); details: 3 h, at 10 µM, stronger effect = higher value
[6] = inhibitors of CD8+ T cell-vesicle binding, pilot screen, LFA-1/ICAM-1 modulator project, MLPCN validation set, flow cytometry (AID 2523;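 active = response below a set limit, under 55% cells CD8-positive and vesicle-bound, and CD8 cells' 90th-percentile brightness under 279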;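 for vesicle binding response: mean PE anti-B7-1 fluorescence of CD8+ cells relative to row control; 100% = QL9-loaded vesicles with DMSO vehicle in the same plate row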); details: 2C mouse CD8+ T cells, at 7 µM, stronger effect = lower value; double positive events: measured here: CD8+/vesicle+ event percentage
[7] = molecular target: Integrin beta-1 (Homo sapiens) + Integrin alpha-4 (Homo sapiens) (UniProt P13612+P05556); assay: inhibition of HUTS-21 binding to VLA-4, pilot screen, VLA-4 allosteric modulator project, U937 cells, HUTS-21 mAb, flow cytometry, validation set (AID 2674;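 active = inhibition above 50%, about 3 SD of the validation set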;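 note: antibody binding induced by the VLA-4 ligand LDV present at three times its Kd; 0% = LDV ligand with antibody and no compound and 100% = antibody without LDV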); details: HUTS-21 LIBS mAb binding, at 6.7 µM, stronger effect = higher value, binding induced by LDV ligand
Integrin beta-1 (Homo sapiens) + Integrin alpha-4 (Homo sapiens), sequence (P05556 whole entry, looked up): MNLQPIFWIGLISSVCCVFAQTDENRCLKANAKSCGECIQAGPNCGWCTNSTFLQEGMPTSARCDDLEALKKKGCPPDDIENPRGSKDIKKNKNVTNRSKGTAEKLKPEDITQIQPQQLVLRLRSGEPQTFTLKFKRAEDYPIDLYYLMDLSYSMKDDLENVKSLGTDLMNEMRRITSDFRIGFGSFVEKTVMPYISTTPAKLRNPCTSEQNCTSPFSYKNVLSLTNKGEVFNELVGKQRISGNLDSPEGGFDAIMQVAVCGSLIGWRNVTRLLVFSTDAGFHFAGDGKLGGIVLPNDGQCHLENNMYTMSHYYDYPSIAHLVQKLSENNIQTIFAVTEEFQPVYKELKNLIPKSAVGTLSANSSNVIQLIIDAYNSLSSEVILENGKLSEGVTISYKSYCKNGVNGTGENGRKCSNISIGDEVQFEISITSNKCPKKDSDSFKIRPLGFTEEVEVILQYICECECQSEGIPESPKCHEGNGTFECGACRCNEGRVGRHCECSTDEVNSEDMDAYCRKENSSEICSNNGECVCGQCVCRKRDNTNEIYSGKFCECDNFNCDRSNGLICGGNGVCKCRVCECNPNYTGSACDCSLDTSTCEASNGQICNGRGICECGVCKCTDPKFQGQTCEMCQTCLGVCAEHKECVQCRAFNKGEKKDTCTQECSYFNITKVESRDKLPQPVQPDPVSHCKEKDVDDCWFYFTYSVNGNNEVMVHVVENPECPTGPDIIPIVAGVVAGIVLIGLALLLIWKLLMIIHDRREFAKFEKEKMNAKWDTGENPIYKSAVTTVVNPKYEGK
Integrin beta-1 (Homo sapiens) + Integrin alpha-4 (Homo sapiens), sequence (P13612 whole entry, looked up): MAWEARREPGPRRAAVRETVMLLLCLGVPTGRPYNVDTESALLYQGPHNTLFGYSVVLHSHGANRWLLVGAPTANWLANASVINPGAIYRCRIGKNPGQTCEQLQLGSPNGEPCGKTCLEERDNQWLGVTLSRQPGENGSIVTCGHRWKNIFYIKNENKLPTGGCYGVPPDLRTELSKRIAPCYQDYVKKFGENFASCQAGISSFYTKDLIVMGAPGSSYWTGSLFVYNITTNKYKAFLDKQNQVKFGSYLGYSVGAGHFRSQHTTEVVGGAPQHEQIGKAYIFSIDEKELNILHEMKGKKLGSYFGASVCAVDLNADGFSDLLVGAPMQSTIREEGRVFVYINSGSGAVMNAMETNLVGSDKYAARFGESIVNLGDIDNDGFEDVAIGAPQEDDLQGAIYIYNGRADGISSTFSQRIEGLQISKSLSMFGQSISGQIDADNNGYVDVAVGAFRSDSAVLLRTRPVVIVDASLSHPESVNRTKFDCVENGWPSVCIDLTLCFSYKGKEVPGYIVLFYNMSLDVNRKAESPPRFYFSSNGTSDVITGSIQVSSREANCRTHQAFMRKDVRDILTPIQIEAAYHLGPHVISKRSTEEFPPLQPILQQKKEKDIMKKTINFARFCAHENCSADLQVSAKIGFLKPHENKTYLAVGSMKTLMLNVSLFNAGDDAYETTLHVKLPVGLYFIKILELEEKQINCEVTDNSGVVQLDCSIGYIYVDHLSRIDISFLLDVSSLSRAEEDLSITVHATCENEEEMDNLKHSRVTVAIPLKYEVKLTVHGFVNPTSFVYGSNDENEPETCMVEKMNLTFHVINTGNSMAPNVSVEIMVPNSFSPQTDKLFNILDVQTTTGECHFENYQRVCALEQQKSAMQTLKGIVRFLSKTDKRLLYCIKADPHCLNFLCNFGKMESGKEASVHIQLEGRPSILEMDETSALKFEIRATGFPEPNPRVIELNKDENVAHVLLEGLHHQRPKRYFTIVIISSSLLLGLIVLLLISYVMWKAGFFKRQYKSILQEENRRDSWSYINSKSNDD

[8] = superoxide lowering in aged yeast cells, pilot screen, validation compound set (AID 2706;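 active = superoxide response below 65% of plate, a cut near 3 SD across the whole screen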;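 note: yeast exposed to compound for one week at 30 degrees C before staining; 100% = mean of all compound wells on the same plate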); details: S. cerevisiae aging, superoxide DHE fluorescence; at 10 µM, stronger effect = lower value
[9] = molecular target: Beta-adrenergic receptor kinase 1 (Homo sapiens) (UniProt P25098); assay: GRK2 binders displacing RNA aptamer, biochemical, validation, human GRK2, bead flow cytometry (AID 488806;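 active = aptamer binding inhibition above 30%, about 3 SD of noise from non-fluorescent compounds; inactive = inhibition at or below 30%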); details: bead-bound GRK2, FAM-aptamer displacement, at 10 µM, stronger effect = higher value
Beta-adrenergic receptor kinase 1 (Homo sapiens), sequence (P25098 whole entry, looked up): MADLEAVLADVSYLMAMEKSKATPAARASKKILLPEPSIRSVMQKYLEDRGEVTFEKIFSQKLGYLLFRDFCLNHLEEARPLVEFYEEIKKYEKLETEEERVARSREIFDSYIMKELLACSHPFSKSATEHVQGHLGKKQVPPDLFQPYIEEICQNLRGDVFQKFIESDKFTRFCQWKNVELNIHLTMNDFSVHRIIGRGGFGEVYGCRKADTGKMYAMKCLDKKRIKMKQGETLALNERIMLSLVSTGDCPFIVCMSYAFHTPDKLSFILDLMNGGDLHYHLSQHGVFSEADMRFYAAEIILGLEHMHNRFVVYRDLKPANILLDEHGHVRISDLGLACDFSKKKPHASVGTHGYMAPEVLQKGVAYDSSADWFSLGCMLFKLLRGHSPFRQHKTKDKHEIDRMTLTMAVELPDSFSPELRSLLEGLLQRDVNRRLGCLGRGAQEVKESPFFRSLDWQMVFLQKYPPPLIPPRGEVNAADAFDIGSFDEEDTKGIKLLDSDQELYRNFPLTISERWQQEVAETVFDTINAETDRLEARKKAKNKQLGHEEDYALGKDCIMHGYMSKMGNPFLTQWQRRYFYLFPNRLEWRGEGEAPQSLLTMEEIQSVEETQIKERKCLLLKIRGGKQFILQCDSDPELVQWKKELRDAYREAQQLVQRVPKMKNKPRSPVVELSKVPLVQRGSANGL

[10] = molecular target: AP-2 complex subunit beta (Homo sapiens) (UniProt P63010); assay: inhibitors of arrestin peptide binding to AP2, pilot screen, biochemical, validation set, GST-AP2 beads, flow cytometry (AID 504541;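 active = inhibition above 54%, about 3 SD of non-fluorescent compounds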;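 note: AP2 carries R879A mutation and is captured from E. coli lysate; bead-bound FITC arrestin peptide fluorescence measuring arrestin peptide binding to AP2; 0% = DMSO wells and 100% = excess unlabeled arrestin peptide control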); details: FITC arrestin peptide, at 10 µM, stronger effect = higher value, AP2 beta2 appendage fragment, R879A mutant
AP-2 complex subunit beta (Homo sapiens), sequence (P63010 whole entry, looked up, the tested form may be a part, one chain of several): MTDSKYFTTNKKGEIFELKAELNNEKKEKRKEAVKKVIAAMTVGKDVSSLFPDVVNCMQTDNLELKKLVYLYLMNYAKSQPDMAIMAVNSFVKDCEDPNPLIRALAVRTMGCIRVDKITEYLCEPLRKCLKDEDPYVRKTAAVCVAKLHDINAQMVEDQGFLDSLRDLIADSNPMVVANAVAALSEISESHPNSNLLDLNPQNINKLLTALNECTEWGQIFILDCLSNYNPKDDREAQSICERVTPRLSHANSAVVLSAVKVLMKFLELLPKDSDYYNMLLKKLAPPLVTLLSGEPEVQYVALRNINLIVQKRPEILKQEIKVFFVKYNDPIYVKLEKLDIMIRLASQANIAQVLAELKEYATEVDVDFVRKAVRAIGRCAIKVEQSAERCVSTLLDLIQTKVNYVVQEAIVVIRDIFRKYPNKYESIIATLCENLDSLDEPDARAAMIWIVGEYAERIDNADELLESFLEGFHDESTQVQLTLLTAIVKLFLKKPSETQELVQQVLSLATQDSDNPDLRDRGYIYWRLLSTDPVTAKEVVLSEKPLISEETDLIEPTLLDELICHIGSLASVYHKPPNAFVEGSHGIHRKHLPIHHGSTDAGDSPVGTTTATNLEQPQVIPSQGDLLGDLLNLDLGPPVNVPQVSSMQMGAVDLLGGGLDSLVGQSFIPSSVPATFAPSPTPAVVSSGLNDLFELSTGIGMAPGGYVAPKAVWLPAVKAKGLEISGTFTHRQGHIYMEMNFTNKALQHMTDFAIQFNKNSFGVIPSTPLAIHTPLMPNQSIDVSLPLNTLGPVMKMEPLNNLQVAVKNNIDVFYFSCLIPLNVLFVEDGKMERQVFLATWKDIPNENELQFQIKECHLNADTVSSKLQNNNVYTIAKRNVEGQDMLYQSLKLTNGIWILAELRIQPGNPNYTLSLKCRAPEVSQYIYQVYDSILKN

[11] = yeast V-ATPase proton transport modulators, S. cerevisiae, pHLuorin, HTS validation (AID 504600; in the data active = response above about 15%;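 note: plate controls were DMSO for no effect and reference compound for full effect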); details: S. cerevisiae pHLuorin cytosolic pH, at 10 µM, stronger effect = higher value
[12] = system: anti-desmoglein-3 scFv antibody binding to human DSG3; assay: inhibitors of anti-DSG3 scFv binding to DSG3, pilot screen, biochemical, validation compound set, bead-based, flow cytometry (AID 588368;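 active = binding below the plate cutoff, the plate median minus 3 SD, with a reading above zero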;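 note: signal is the median channel fluorescence of bead-bound GFP antibody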); details: Protein G beads, DSG3-Fc, scFv-GFP binding, at 10 µM, stronger effect = lower value
[13] = inhibitors of fungal efflux pumps CDR1, CDR2, MDR1, pilot screen, validation compound set, multiplex, phenotypic (AID 588506;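 active = efflux inhibition above 0.42, the validation set average plus 4 SD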;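 note: Nile Red retained in cells so higher fluorescence means more efflux inhibition; 0 = negative control wells and 1 = enniatin B 25 µM full block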); details: S. cerevisiae pump-expressing triplex, Nile Red efflux flow cytometry; at 10 µM; stronger effect = higher value; the pumps come from Candida albicans
[14] = molecular target: ATP-binding cassette sub-family B member 6 (Homo sapiens) (UniProt Q9NP58); assay: ABCB6 transporter inhibitors, pilot screen, K562-ABCB6 cells, flow cytometry, validation set (AID 588550;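 active = inhibition above the screen-wide mean plus 3 SD, about 51%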;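 note: 0% = DMSO wells and 100% = benzethonium chloride 70 µM positive control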); details: K562-ABCB6 porphyrin accumulation, 1 h, at 10 µM, stronger effect = higher value
ATP-binding cassette sub-family B member 6 (Homo sapiens), sequence (Q9NP58 whole entry, looked up): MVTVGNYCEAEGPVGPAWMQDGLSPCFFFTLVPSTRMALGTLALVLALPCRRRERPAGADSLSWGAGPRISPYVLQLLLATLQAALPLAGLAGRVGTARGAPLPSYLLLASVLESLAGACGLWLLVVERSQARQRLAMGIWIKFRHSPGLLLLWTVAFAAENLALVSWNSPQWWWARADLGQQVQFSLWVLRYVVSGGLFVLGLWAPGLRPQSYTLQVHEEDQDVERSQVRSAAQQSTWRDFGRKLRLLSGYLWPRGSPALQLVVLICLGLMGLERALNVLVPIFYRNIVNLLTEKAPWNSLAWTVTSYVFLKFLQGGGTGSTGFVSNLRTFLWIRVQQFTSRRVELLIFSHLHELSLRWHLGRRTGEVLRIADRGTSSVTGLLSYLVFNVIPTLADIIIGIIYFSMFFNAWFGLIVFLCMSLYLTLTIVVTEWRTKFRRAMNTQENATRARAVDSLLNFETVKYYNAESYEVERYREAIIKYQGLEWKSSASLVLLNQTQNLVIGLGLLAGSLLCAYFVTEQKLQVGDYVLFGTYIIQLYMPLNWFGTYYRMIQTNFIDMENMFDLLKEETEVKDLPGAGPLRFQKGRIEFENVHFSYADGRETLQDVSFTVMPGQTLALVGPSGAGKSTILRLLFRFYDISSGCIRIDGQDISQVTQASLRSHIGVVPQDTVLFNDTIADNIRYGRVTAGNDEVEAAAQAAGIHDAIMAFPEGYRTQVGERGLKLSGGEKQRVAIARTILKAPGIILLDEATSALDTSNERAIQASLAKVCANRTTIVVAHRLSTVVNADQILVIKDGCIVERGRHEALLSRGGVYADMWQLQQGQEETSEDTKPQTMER

[15] = promoters of myeloid differentiation in arrested cells, primary screen, cell-based, GFP/MAC1 double positive, flow cytometry, validation set (AID 588685;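 active = differentiation response of at least 50%, scaled between solvent and reference control, from cells with both markers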;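 note: compound exposure lasts four days before antibody staining and flow analysis; 0% = DMSO wells and 100% = 5 µM fulvestrant positive control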); details: ER-HoxA9 marrow cells, stronger effect = higher value, normalized: vehicle 0, fulvestrant 100

| Structure (SMILES) | percent of DMSO control GFP [1] | GFP response vs DMSO [2] | percent response of DMSO control [3] | GFP response vs DMSO [4] | GFP response, % of DMSO [5] | double positive events [6] | vesicle binding response [6] | inhibition [7] | superoxide response (% of plate) [8] | aptamer binding inhibition [9] | inhibition [10] | response [11] | binding (% of control) [12] | efflux inhibition (fraction of control) [13] | inhibition [14] | differentiation response [15] |
| --- | --- | --- | --- | --- | --- | --- | --- | --- | --- | --- | --- | --- | --- | --- | --- | --- |
| CC(NC(=O)c1ccc(OC2CCN(Cc3ccccn3)CC2)cc1)c1ccccc1 (stereo not drawn) | 106% (inactive) | 102% (inactive) | 105% (inactive) | 99.4% (inactive) | 100% (inactive) | 59.3% | 110% (inactive) | 14.7% (inactive) | 93.3% (inactive) | -2% (inactive) | 32.2% (inactive) | -10.2% (inactive) | 102% (inactive) | -0.31 (inactive) | 6% (inactive) | 0% (inactive) |
| O=C(Nc1cccc(Cl)c1)N1CCN2C(=O)c3ccccc3C12c1ccccc1 (stereo not drawn) | 100% (inactive) | 98.9% (inactive) | 96.9% (inactive) | 92.3% (inactive) | 96.3% (inactive) | 58.4% | 153% (inactive) | 0.69% (inactive) | 92.6% (inactive) | 3% (inactive) | 0.48% (inactive) | 2.99% (inactive) | 102% (inactive) | 0.29 (inactive) | 7% (inactive) | -13.1% (inactive) |
| COc1ccc(-c2noc(CCc3ccccc3)n2)cc1 | 103% (inactive) | 109% (inactive) | 90% (inactive) | 101% (inactive) | 91.8% (inactive) | 56.4% | 174% (inactive) | 4.42% (inactive) | 99.8% (inactive) | 0% (inactive) | 4.14% (inactive) | -3.58% (inactive) | 111% (inactive) | 0.48 (active) | 0% (inactive) | -0.2% (inactive) |
| NCCCC(=O)O | 97.8% (inactive) | 99.9% (inactive) | 95.9% (inactive) | 103% (inactive) | 96.7% (inactive) | 57.8% | 192% (inactive) | 10.9% (inactive) | 103% (inactive) | 0% (inactive) | 2.65% (inactive) | -1.76% (inactive) | 99.8% (inactive) | 0.94 (active) | -31% (inactive) | -13.1% (inactive) |
| CCn1cc(C(=O)O)c(=O)c2cnc(N3CCNCC3)nc21 | 99.1% (inactive) | 99.9% (inactive) | 104% (inactive) | 91.3% (inactive) | 99.7% (inactive) | 61% | 164% (inactive) | 7.22% (inactive) | 85.2% (inactive) | 0% (inactive) | 32.7% (inactive) | -7.56% (inactive) | 99% (inactive) | -0.31 (inactive) | 6% (inactive) | -19.6% (inactive) |
| CC#C[C@]1(O)CC[C@H]2[C@@H]3CCC4=CC(=O)CCC4=C3[C@@H](c3ccc(N(C)C)cc3)C[C@@]21C | 103% (inactive) | 103% (inactive) | 110% (inactive) | 87.3% (inactive) | 102% (inactive) | 56.3% | 187% (inactive) | -10.5% (inactive) | 94.9% (inactive) | 9% (inactive) | 25.2% (inactive) | 0.03% (inactive) | 94.6% (inactive) | -0.16 (inactive) | 3% (inactive) | -16.4% (inactive) |
| CC(=O)Oc1ccc(C(=O)O)cc1OC(C)=O | 98% (inactive) | 104% (inactive) | 104% (inactive) | 99.4% (inactive) | 98.4% (inactive) | 59.1% | 164% (inactive) | -3.04% (inactive) | 98.2% (inactive) | 4% (inactive) | -6.29% (inactive) | 0.26% (inactive) | 105% (inactive) | -0.01 (inactive) | 6% (inactive) | 1.41% (inactive) |
| COc1ccc2c(c1)C(=O)CC(c1ccccc1F)O2 (stereo not drawn) | 95.8% (inactive) | 103% (inactive) | 93.9% (inactive) | 92.3% (inactive) | 87% (inactive) | 62% | 135% (inactive) | 10% (inactive) | 97% (inactive) | 0% (inactive) | 21.8% (inactive) | -0.49% (inactive) | 94.1% (inactive) | 0.44 (active) | -46% (inactive) | -11.5% (inactive) |
| CC1(C)NC(C(=O)O)Cc2c1[nH]c1ccccc21 (stereo not drawn) | 112% (inactive) | 106% (inactive) | 109% (inactive) | 98.4% (inactive) | 105% (inactive) | 62.5% | 175% (inactive) | 5.36% (inactive) | 97.5% (inactive) | 1% (inactive) | 14.4% (inactive) | -1.17% (inactive) | 112% (inactive) | 0.1 (inactive) | 8% (inactive) | -16.4% (inactive) |
| O=c1c(-c2ccc3c(c2)OCCO3)coc2cc(OC3OC(CO)C(O)C(O)C3O)ccc12 (stereo not drawn) | 103% (inactive) | 101% (inactive) | 106% (inactive) | 90.3% (inactive) | 103% (inactive) | 63.1% | 127% (inactive) | 1.62% (inactive) | 93.4% (inactive) | 6% (inactive) | -2.44% (inactive) | -2.72% (inactive) | 102% (inactive) | -0.28 (inactive) | 8% (inactive) | -14.7% (inactive) |
| CC(C)Cc1ccc(C(C)C(=O)Nc2ccc(O)cc2)cc1 (stereo not drawn) | 103% (inactive) | 105% (inactive) | 107% (inactive) | 106% (inactive) | 99.7% (inactive) | 58.6% | 178% (inactive) | 13.8% (inactive) | 110% (inactive) | 2% (inactive) | 33.6% (inactive) | -13.1% (inactive) | 105% (inactive) | 0.14 (inactive) | 1% (inactive) | 0% (inactive) |
| CC(=O)OCC(=O)[C@H]1CC[C@H]2[C@@H]3CC=C4C[C@@H](O)CC[C@]4(C)[C@H]3CC[C@]12C | 106% (inactive) | 95.9% (inactive) | 114% (inactive) | 115% (inactive) | 89.4% (inactive) | 59.7% | 174% (inactive) | 4.42% (inactive) | 99% (inactive) | 0% (inactive) | -2.87% (inactive) | 0.3% (inactive) | 101% (inactive) | 0.29 (inactive) | 6% (inactive) | -27.6% (inactive) |
| COc1ccccc1-c1ccc(/C=C2/C=C(CC(C)C)OC2=O)o1 | 99.5% (inactive) | 101% (inactive) | 93% (inactive) | 105% (inactive) | 90.1% (inactive) | 58.1% | 120% (inactive) | -43.1% (inactive) | 103% (inactive) | 2% (inactive) | 2.34% (inactive) | 1.04% (inactive) | 99.5% (inactive) | 0.75 (active) | 5% (inactive) | -22.8% (inactive) |
| O=C(/C=C/c1ccc(Cl)cc1)NCCc1ccccc1 | 102% (inactive) | 92.8% (inactive) | 97.9% (inactive) | 97.4% (inactive) | 97.5% (inactive) | 54.1% | 270% (inactive) | 2.56% (inactive) | 106% (inactive) | -1% (inactive) | -7.53% (inactive) | 2.01% (inactive) | 98.2% (inactive) | -0.09 (inactive) | 7% (inactive) | -5.05% (inactive) |
| C[C@H](CS)C(=O)N1CCC[C@H]1C(=O)O | 106% (inactive) | 98.9% (inactive) | 109% (inactive) | 96.4% (inactive) | 102% (inactive) | 58.6% | 186% (inactive) | -2.11% (inactive) | 97.4% (inactive) | 0% (inactive) | -2.44% (inactive) | -1.86% (inactive) | 96.7% (inactive) | -0.16 (inactive) | 8% (inactive) | -29.3% (inactive) |
| CC(C)Cn1c(=S)[nH]c2cc(C(=O)O)ccc2c1=O | 105% (inactive) | 97.9% (inactive) | 108% (inactive) | 84.3% (inactive) | 98.5% (inactive) | 61% | 197% (inactive) | -1.17% (inactive) | 106% (inactive) | 4% (inactive) | -1.44% (inactive) | -0.3% (inactive) | 96.7% (inactive) | -0.01 (inactive) | 2% (inactive) | -26% (inactive) |
| O=[N+]([O-])c1ccc2cn[nH]c2c1 | 102% (inactive) | 106% (inactive) | 102% (inactive) | 93.3% (inactive) | 97.3% (inactive) | 60.3% | 265% (inactive) | 12.8% (inactive) | 97.5% (inactive) | 1% (inactive) | -5.23% (inactive) | -6.52% (inactive) | 98.2% (inactive) | -0.05 (inactive) | 10% (inactive) | -8.27% (inactive) |
| COc1ccc([C@@H]2Sc3ccccc3N(CCN(C)C)C(=O)[C@@H]2OC(C)=O)cc1 | 104% (inactive) | 102% (inactive) | 105% (inactive) | 93.3% (inactive) | 101% (inactive) | 62.9% | 200% (inactive) | -0.24% (inactive) | 101% (inactive) | -1% (inactive) | 5.2% (inactive) | -4.23% (inactive) | 99.1% (inactive) | 0.03 (inactive) | -227% (inactive) | -8.27% (inactive) |
